# Laboratory results published in the supplement of paper PMC8728848.
# This excerpt belongs to a sample that is enriched for the strongest signals.
# Columns and labels:
# Assay in all cases: glycan array binding signal (z-score within array); higher = stronger binding
# Details in all cases: glycan notation: IUPAC condensed, linker removed
# [1] = biological target: Fuc(a1-2)Gal(b1-3)GalNAc(a1-3)[Fuc(a1-2)]Gal(b1-4)Glc
# Summary of the method: (§1)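 Glycan array data were curated from 3228 arrays in the Consortium for Functional Glycomics database and kept only where the protein sequence was available. Glycan names were converted to IUPAC-condensed notation, and columns mapping to the same glycan were averaged. The binding signal is a within-array Z-score, averaged across arrays of the same protein sequence at different concentrations or buffers and across linkers. Negative Z-scores can be read as non-binding.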
# [2] = biological target: Fuc(a1-2)Gal(b1-3)[Fuc(a1-4)]GlcNAc(b1-3)[Gal(b1-4)GlcNAc(b1-6)]Gal(b1-4)Glc
# Summary of the method: as §1
# [3] = biological target: Fuc(a1-2)[Gal(a1-3)]Gal(b1-3)GlcNAc(b1-6)GalNAc
# Summary of the method: as §1
# [4] = biological target: Fuc(a1-2)[Gal(a1-3)]Gal(b1-4)[Fuc(a1-3)]Glc
# Summary of the method: as §1
# [5] = biological target: Fuc(a1-2)[Gal(a1-4)]Gal(b1-4)GlcNAc
# Summary of the method: as §1
# [6] = biological target: Fuc(a1-2)[GalNAc(a1-3)]Gal(b1-3)GalNAc(a1-3)[Fuc(a1-2)]Gal(b1-4)GlcNAc
# Summary of the method: as §1
# [7] = biological target: Fuc(a1-2)[GalNAc(a1-3)]Gal(b1-4)GlcNAc(b1-3)Gal(b1-4)GlcNAc
# Summary of the method: as §1
# [8] = biological target: Fuc(a1-2)[GalNAc(a1-3)]Gal(b1-4)[Fuc(a1-3)]GlcNAc(b1-3)GalNAc
# Summary of the method: as §1
# [9] = biological target: Fuc(a1-3)[Gal(b1-4)]GlcNAc6S
# Summary of the method: as §1
# Gal(a1-3)Gal(b1-3)GlcNAc = biological target: Gal(a1-3)Gal(b1-3)GlcNAc
# Summary of the method: as §1
# [10] = biological target: Gal(a1-3)Gal(b1-4)GlcNAc(b1-3)GalNAc
# Summary of the method: as §1
# [11] = biological target: Gal(a1-4)Gal(b1-3)GlcNAc(b1-2)Man(a1-3)[Gal(a1-4)Gal(b1-3)GlcNAc(b1-2)Man(a1-6)]Man(b1-4)GlcNAc(b1-4)GlcNAc
# Summary of the method: as §1
# [12] = biological target: Gal(b1-3)GlcNAc(b1-3)Gal(b1-4)GlcNAc(b1-6)[Gal(b1-3)GlcNAc(b1-3)]Gal(b1-4)Glc
# Summary of the method: as §1
# [13] = biological target: Gal(b1-3)[Fuc(a1-4)]GlcNAc(b1-6)GalNAc
# Summary of the method: as §1
# Gal(b1-4)GlcNAc = biological target: Gal(b1-4)GlcNAc
# Summary of the method: as §1
# [14] = biological target: Gal(b1-4)GlcNAc(a1-6)Gal(b1-4)GlcNAc
# Summary of the method: as §1
# [15] = biological target: Gal(b1-4)GlcNAc(b1-2)Man(a1-3)Man(b1-4)GlcNAc(b1-4)GlcNAc
# Summary of the method: as §1
# [16] = biological target: Gal(b1-4)GlcNAc(b1-2)[Gal(b1-4)GlcNAc(b1-4)]Man(a1-3)[GlcNAc(b1-4)][Gal(b1-4)GlcNAc(b1-2)Man(a1-6)]Man(b1-4)GlcNAc(b1-4)GlcNAc
# Summary of the method: as §1
# [17] = biological target: Gal(b1-4)GlcNAc(b1-2)[Gal(b1-4)GlcNAc(b1-6)]Man(a1-6)[Gal(b1-4)GlcNAc(b1-2)Man(a1-3)]Man(b1-4)GlcNAc(b1-4)[Fuc(a1-6)]GlcNAc
# Summary of the method: as §1
# [18] = biological target: Gal(b1-4)GlcNAc(b1-3)Gal(b1-4)GlcNAc(b1-2)[Gal(b1-4)GlcNAc(b1-3)Gal(b1-4)GlcNAc(b1-6)]Man(a1-6)[Gal(b1-4)GlcNAc(b1-3)Gal(b1-4)GlcNAc(b1-2)Man(a1-3)]Man(b1-4)GlcNAc(b1-4)[Fuc(a1-6)]GlcNAc
# Summary of the method: as §1
# [19] = biological target: Gal(b1-4)GlcNAc(b1-3)Gal(b1-4)GlcNAc(b1-3)Gal(b1-4)GlcNAc(b1-3)Gal(b1-4)GlcNAc(b1-2)[Gal(b1-4)GlcNAc(b1-3)Gal(b1-4)GlcNAc(b1-3)Gal(b1-4)GlcNAc(b1-3)Gal(b1-4)GlcNAc(b1-6)]Man(a1-6)[Gal(b1-4)GlcNAc(b1-3)Gal(b1-4)GlcNAc(b1-3)Gal(b1-4)GlcNAc(b1-3)Gal(b1-4)GlcNAc(b1-2)Man(a1-3)]Man(b1-4)GlcNAc(b1-4)[Fuc(a1-6)]GlcNAc
# Summary of the method: as §1
# [20] = biological target: Gal(b1-4)GlcNAc(b1-3)Gal(b1-4)GlcNAc(b1-3)Gal(b1-4)GlcNAc(b1-3)Gal(b1-4)GlcNAc(b1-3)Gal(b1-4)GlcNAc(b1-2)Man(a1-3)[Gal(b1-4)GlcNAc(b1-3)Gal(b1-4)GlcNAc(b1-3)Gal(b1-4)GlcNAc(b1-3)Gal(b1-4)GlcNAc(b1-3)Gal(b1-4)GlcNAc(b1-2)Man(a1-6)]Man(b1-4)GlcNAc(b1-4)GlcNAc
# Summary of the method: as §1
# [21] = biological target: Gal(b1-4)GlcNAc(b1-3)Gal(b1-4)GlcNAc(b1-3)Gal(b1-4)GlcNAc(b1-3)Gal(b1-4)GlcNAc(b1-3)Gal(b1-4)GlcNAc(b1-2)[Gal(b1-4)GlcNAc(b1-3)Gal(b1-4)GlcNAc(b1-3)Gal(b1-4)GlcNAc(b1-3)Gal(b1-4)GlcNAc(b1-3)Gal(b1-4)GlcNAc(b1-6)]Man(a1-6)[Gal(b1-4)GlcNAc(b1-3)Gal(b1-4)GlcNAc(b1-3)Gal(b1-4)GlcNAc(b1-3)Gal(b1-4)GlcNAc(b1-3)Gal(b1-4)GlcNAc(b1-2)Man(a1-3)]Man(b1-4)GlcNAc(b1-4)[Fuc(a1-6)]GlcNAc
# Summary of the method: as §1
# [22] = biological target: Gal(b1-4)GlcNAc(b1-6)Gal(b1-4)GlcNAc
# Summary of the method: as §1
# Gal6S(b1-3)GlcNAc6S = biological target: Gal6S(b1-3)GlcNAc6S
# Summary of the method: as §1
# Gal6S(b1-4)Glc = biological target: Gal6S(b1-4)Glc
# Summary of the method: as §1
# GalNAc(a1-3)GalNAc = biological target: GalNAc(a1-3)GalNAc
# Summary of the method: as §1
# [23] = biological target: GalNAc(b1-3)Gal(a1-6)Gal(b1-4)Glc
# Summary of the method: as §1
# GalNAc(b1-3)GalNAc = biological target: GalNAc(b1-3)GalNAc
# Summary of the method: as §1
# GalNAc(b1-4)GlcNAc = biological target: GalNAc(b1-4)GlcNAc
# Summary of the method: as §1
# Glc(b1-6)Glc = biological target: Glc(b1-6)Glc
# Summary of the method: as §1
# [24] = biological target: GlcNAc(b1-3)Gal(b1-4)GlcNAc(b1-3)Gal(b1-4)GlcNAc(b1-3)Gal(b1-4)GlcNAc(b1-3)Gal(b1-4)GlcNAc(b1-2)[GlcNAc(b1-3)Gal(b1-4)GlcNAc(b1-3)Gal(b1-4)GlcNAc(b1-3)Gal(b1-4)GlcNAc(b1-3)Gal(b1-4)GlcNAc(b1-6)]Man(a1-6)[GlcNAc(b1-3)Gal(b1-4)GlcNAc(b1-3)Gal(b1-4)GlcNAc(b1-3)Gal(b1-4)GlcNAc(b1-3)Gal(b1-4)GlcNAc(b1-2)Man(a1-3)]Man(b1-4)GlcNAc(b1-4)[Fuc(a1-6)]GlcNAc
# Summary of the method: as §1
# [25] = biological target: GlcNAc(b1-3)Gal(b1-4)GlcNAc(b1-6)[Gal(b1-3)]GalNAc
# Summary of the method: as §1
# [26] = biological target: Man(a1-2)Man(a1-2)Man(a1-6)[Man(a1-3)]Man
# Summary of the method: as §1
# [27] = biological target: Man(a1-2)Man(a1-3)[Man(a1-2)Man(a1-6)]Man(a1-6)[Man(a1-2)Man(a1-2)Man(a1-3)]Man
# Summary of the method: as §1
# Man(a1-6)Man = biological target: Man(a1-6)Man
# Summary of the method: as §1
# [28] = biological target: Neu5Ac(a2-3)Gal(b1-3)GalNAc6S
# Summary of the method: as §1
# [29] = biological target: Neu5Ac(a2-3)Gal(b1-4)GlcNAc(b1-2)[Neu5Ac(a2-3)Gal(b1-4)GlcNAc(b1-6)]Man(a1-6)[Neu5Ac(a2-3)Gal(b1-4)GlcNAc(b1-2)Man(a1-3)][GlcNAc(b1-4)]Man(b1-4)GlcNAc(b1-4)GlcNAc
# Summary of the method: as §1
# [30] = biological target: Neu5Ac(a2-3)Gal(b1-4)GlcNAc(b1-3)Gal
# Summary of the method: as §1
# [31] = biological target: Neu5Ac(a2-3)Gal(b1-4)GlcNAc(b1-3)Gal(b1-4)[Fuc(a1-3)]GlcNAc
# Summary of the method: as §1
# [32] = biological target: Neu5Ac(a2-3)Gal(b1-4)GlcNAc6S
# Summary of the method: as §1
# [33] = biological target: Neu5Ac(a2-3)Gal(b1-4)[Fuc(a1-3)]GlcNAc(b1-3)GalNAc
# Summary of the method: as §1
# [34] = biological target: Neu5Ac(a2-6)Gal(b1-4)GlcNAc(b1-2)Man(a1-3)[Neu5Ac(a2-6)Gal(b1-4)GlcNAc(b1-2)Man(a1-6)]Man(b1-4)GlcNAc(b1-4)GlcNAc
# Summary of the method: as §1
# [35] = biological target: Neu5Ac(a2-6)Gal(b1-4)GlcNAc(b1-2)Man(a1-6)Man(b1-4)GlcNAc(b1-4)GlcNAc
# Summary of the method: as §1
# [36] = biological target: Neu5Ac(a2-6)Gal(b1-4)GlcNAc(b1-2)[Neu5Ac(a2-6)Gal(b1-4)GlcNAc(b1-4)]Man(a1-3)[GlcNAc(b1-4)][Neu5Ac(a2-6)Gal(b1-4)GlcNAc(b1-4)Man(a1-6)]Man(b1-4)GlcNAc(b1-4)GlcNAc
# Summary of the method: as §1
# [37] = biological target: Neu5Ac(b2-6)Gal(b1-4)GlcNAc
# Summary of the method: as §1
# Neu5Gc(a2-3)Gal(b1-4)Glc = biological target: Neu5Gc(a2-3)Gal(b1-4)Glc
# Summary of the method: as §1
binder,measurement,setting,value
Drgal1 (Danio rerio) (protein) MAGVLIQNMSFKVGQTLTITGVPKPDSTNFAINIGHSPEDIALHMNPRFDAHGDQCTIVCNSFQSGSWCEEHRDDNFPFIQDKEFQIKITFTNEEFLVTLPDGSEIHFPNRQGSEKYKYMYFEGEVRIQGVEIK,glycan array binding signal (z-score),[1],-0.59
same,glycan array binding signal (z-score),[2],0.383
same,glycan array binding signal (z-score),[3],0.084
same,glycan array binding signal (z-score),[4],-0.54
same,glycan array binding signal (z-score),[5],0.347
same,glycan array binding signal (z-score),[6],-0.091
same,glycan array binding signal (z-score),[7],-0.493
same,glycan array binding signal (z-score),[8],2.22
same,glycan array binding signal (z-score),[9],2.04
same,glycan array binding signal (z-score),Gal(a1-3)Gal(b1-3)GlcNAc,-0.76
same,glycan array binding signal (z-score),[10],-0.48
same,glycan array binding signal (z-score),[11],-0.114
same,glycan array binding signal (z-score),[12],1.9
same,glycan array binding signal (z-score),[13],-0.443
same,glycan array binding signal (z-score),Gal(b1-4)GlcNAc,-0.448
same,glycan array binding signal (z-score),[14],0.244
same,glycan array binding signal (z-score),[15],0.231
same,glycan array binding signal (z-score),[16],-0.015
same,glycan array binding signal (z-score),[17],0.501
same,glycan array binding signal (z-score),[18],1.92
same,glycan array binding signal (z-score),[19],2.07
same,glycan array binding signal (z-score),[20],7.35
same,glycan array binding signal (z-score),[21],2.15
same,glycan array binding signal (z-score),[22],0.065
same,glycan array binding signal (z-score),Gal6S(b1-3)GlcNAc6S,-0.095
same,glycan array binding signal (z-score),Gal6S(b1-4)Glc,0.281
same,glycan array binding signal (z-score),GalNAc(a1-3)GalNAc,0.206
same,glycan array binding signal (z-score),[23],-0.416
same,glycan array binding signal (z-score),GalNAc(b1-3)GalNAc,0.158
same,glycan array binding signal (z-score),GalNAc(b1-4)GlcNAc,3.67
same,glycan array binding signal (z-score),Glc(b1-6)Glc,-0.633
same,glycan array binding signal (z-score),[24],1.89
same,glycan array binding signal (z-score),[25],-0.519
same,glycan array binding signal (z-score),[26],-0.589
same,glycan array binding signal (z-score),[27],-0.28
same,glycan array binding signal (z-score),Man(a1-6)Man,1.43
same,glycan array binding signal (z-score),[28],-0.412
same,glycan array binding signal (z-score),[29],3.36
same,glycan array binding signal (z-score),[30],-0.372
same,glycan array binding signal (z-score),[31],-0.022
same,glycan array binding signal (z-score),[32],-0.362
same,glycan array binding signal (z-score),[33],5.78
same,glycan array binding signal (z-score),[34],0.521
same,glycan array binding signal (z-score),[35],0.046
same,glycan array binding signal (z-score),[36],-0.106
same,glycan array binding signal (z-score),[37],0.234
same,glycan array binding signal (z-score),Neu5Gc(a2-3)Gal(b1-4)Glc,0.145
